Measured values reported in PubChem BioAssay (NCATS).
Results filed as inconclusive are left out. Calls come from the whole dose curve; as a rule, active = well fitted activation curve with a large enough effect in the signal ratio, with a control signal flat (not every such curve was filed as active); inconclusive = small, poorly fitted or top-dose-only effect, or effect the other way, or a change in a side signal; inactive = flat fitted curve, though single readings scatter; the % refers to the signal ratio.

experiment: qHTS Assay for Identification of Small Molecule Agonists for Hypoxia Response Element Signaling Pathway (AID 914); conditions: ME-180 (cervical carcinoma) HRE-bla reporter, beta-lactamase ratio, CoCl2, 17 h; active compounds read high; note: % of control where 0% means no effect
How it was run: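 Cells were plated overnight, pin-dosed with compound in a titration series, co-stimulated with EC50 CoCl2 and incubated 17 hours at 37 degrees Celsius. CCF4 substrate was then loaded, and AC50 values came from the 460nm/530nm ratio.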

activation, inactive:
COc1ccc(COC(=O)N/N=C2/C[C@@H](O)[C@@H](O)[C@@H]3[C@@H]4C(=O)N(Cc5ccc6c(c5)OCO6)C(=O)[C@H]4CC[C@@H]23)cc1 0.811%, CCN1C(=O)[C@H]2[C@H]3[C@H](O)[C@H](O)C/C(=N/O[C@@H](C)c4cn([C@H](CO)Cc5ccccc5)nn4)[C@@H]3CC[C@@H]2C1=O 1.7%, Cc1cc2c(nc1C)CCCCN2C[C@H](O)CN1CCCc2nc(-c3ccc(Br)cc3)ccc21 -0.373%, Cc1ccc2nc3nc4ccc[nH]c4cc3c2c1 -21.2%, CC(C)C(=O)N[C@H]1CCCN1C(=O)/C=C\c1ccccc1 4.87%, O=C(N/N=C1/C[C@@H](O)[C@@H](O)[C@@H]2[C@@H]3C(=O)N(c4cccc(Oc5ccccc5)c4)C(=O)[C@H]3CC[C@@H]12)OCc1ccccc1 -0.0366%, O=C1C=C[C@@H](O)[C@H]2[C@@H]3C(=O)N(C[C@@H]4CCCO4)C(=O)[C@@H]3CC[C@H]12 -2.79%, C#CCCCO/N=C1/C[C@@H](O)[C@@H](O)[C@@H]2[C@@H]3C(=O)N(c4cccc(Oc5ccccc5)c4)C(=O)[C@H]3CC[C@@H]12 -6.82%, COC(=O)C/C=C\[C@@H](C)[C@@H]1C=C[C@H](OC(C)=O)[C@H](COC(C)=O)O1 1.52%, CO[C@H]1COC(=O)[C@@H](C)COC(=O)[C@H](C)NC(=O)C/C=C\[C@H]1C -4.15%, C[C@H](c1ccccc1)N1C(=O)[C@H]2[C@@H]3[C@H](O)[C@H](O)CC(=O)[C@H]3CC[C@H]2C1=O 0.807%
